The text below walks through data of the supplement of paper PMC7261846.

The test system of this assay is Candida albicans SNY425 biofilm. The assay can be described thus: biofilm OD600 with compound plus antifungal (OD600 (absorbance)); higher = more biofilm remaining.
Setting [1] is: assay detail: disruption of 24-h mature biofilm (compound + antifungal for a second 24 h).
Where [2] appears, read: assay detail: sustained inhibition (compound + antifungal during 90-min adherence and 24-h growth).

± gives the uncertainty stated by the source.

With `CCOC(=O)[C@H](CCc1ccccc1)N[C@@H](C)C(=O)N1CCC[C@H]1C(=O)O` [Enalapril] + OC(Cn1cncn1)(Cn1cncn1)c1ccc(F)cc1F [fluconazole] (first compound 12.5 µM), the “biofilm OD600” value turned out to be 0.258 ± 0.0055 under setting [1] and 0.157 ± 0.015 under setting [2].

`CC(C)C[C@H](NP(=O)(O)O[C@@H]1O[C@@H](C)[C@H](O)[C@@H](O)[C@H]1O)C(=O)N[C@@H](Cc1c[nH]c2ccccc12)C(=O)O` [Phosphoramidon] + CC[C@H](C)C[C@H](C)CCCCCCCCC(=O)N[C@H]1C[C@@H](O)[C@@H](NCCN)NC(=O)[C@@H]2[C@@H](O)CCN2C(=O)[C@H]([C@H](O)CCN)NC(=O)[C@H]([C@H](O)[C@@H](O)c2ccc(O)cc2)NC(=O)[C@@H]2C[C@@H](O)CN2C(=O)[C@H]([C@@H](C)O)NC1=O [caspofungin] (first compound 12.5 µM): the “biofilm OD600” value runs as follows: under setting [1], 0.273 ± 0.012; under setting [2], 0.191 ± 0.013.

Regarding `Cc1c(O)cccc1C(=O)N[C@@H](CSc1ccccc1)[C@H](O)CN1C[C@H]2CCCC[C@H]2C[C@H]1C(=O)NC(C)(C)C` [nelfinavir] + OC(Cn1cncn1)(Cn1cncn1)c1ccc(F)cc1F [fluconazole] (first compound 12.5 µM), the “biofilm OD600” value by setting is: under setting [1], 0.255 ± 0.0099; under setting [2], 0.121 ± 0.018.

As for `CCCCCCCCCC(=O)N[C@@H](CCCN=C(N)N)C(=O)N[C@H](C(=O)N[C@@H](CCCCN)C(=O)N[C@@H](CCCN=C(N)N)C(=O)CCl)C(C)C` + OC(Cn1cncn1)(Cn1cncn1)c1ccc(F)cc1F [fluconazole] (first compound 4 µM), the “biofilm OD600” value reads like this: under setting [1], 0.267 ± 0.0072; under setting [2], 0.108 ± 0.005.

Take `CO[C@@H]1[C@H](OC(=O)/C=C/C=C/C=C/C=C/C(=O)O)CC[C@]2(CO2)[C@H]1[C@@]1(C)O[C@@H]1CC=C(C)C` [Fumagillin] + C[C@@H]1[C@H](O)[C@@H](C)/C=C/C=C/C=C/C=C/C=C/C=C/C=C/[C@H](O[C@@H]2O[C@H](C)[C@@H](O)[C@H](N)[C@@H]2O)C[C@@H]2O[C@](O)(C[C@@H](O)C[C@@H](O)[C@H](O)CC[C@@H](O)C[C@@H](O)CC(=O)O[C@H]1C)C[C@H](O)[C@H]2C(=O)O [amphotericin B] (first compound 12.5 µM): the “biofilm OD600” value under setting [1] came out at 0.264 ± 0.0097 and the “biofilm OD600” value under setting [2] was determined as 0.185 ± 0.0052.

Consider `CC(C)C[C@@H](C=O)NC(=O)[C@H](CC(C)C)NC(=O)[C@H](CC(C)C)NC(=O)OCc1ccccc1` + OC(Cn1cncn1)(Cn1cncn1)c1ccc(F)cc1F [fluconazole] (first compound 12.5 µM), for which the “biofilm OD600” value by setting is: under setting [1], 0.277 ± 0.0062; under setting [2], 0.148 ± 0.0097.

Regarding `Cc1cccc(C)c1OCC(=O)N[C@@H](Cc1ccccc1)[C@@H](O)C[C@H](Cc1ccccc1)NC(=O)[C@H](C(C)C)N1CCCNC1=O` [lopinavir] + CC[C@H](C)C[C@H](C)CCCCCCCCC(=O)N[C@H]1C[C@@H](O)[C@@H](NCCN)NC(=O)[C@@H]2[C@@H](O)CCN2C(=O)[C@H]([C@H](O)CCN)NC(=O)[C@H]([C@H](O)[C@@H](O)c2ccc(O)cc2)NC(=O)[C@@H]2C[C@@H](O)CN2C(=O)[C@H]([C@@H](C)O)NC1=O [caspofungin] (first compound 12.5 µM), the “biofilm OD600” value under setting [1] came out at 0.153 ± 0.0047 and the “biofilm OD600” value under setting [2] turned out to be 0.0941 ± 0.0079.

In the case of `CC1CNc2c(cccc2S(=O)(=O)N[C@@H](CCCNC(=N)N)C(=O)N2CC[C@@H](C)C[C@@H]2C(=O)O)C1` (some centres not stated) [Argatroban] + OC(Cn1cncn1)(Cn1cncn1)c1ccc(F)cc1F [fluconazole] (first compound 12.5 µM), the “biofilm OD600” value runs as follows: under setting [1], 0.286 ± 0.011; under setting [2], 0.113 ± 0.0066.

Consider `CC(NC(=O)C(Cc1ccccc1)NC(=O)OCc1ccccc1)C(=O)CF` (configuration not stated) + C[C@@H]1[C@H](O)[C@@H](C)/C=C/C=C/C=C/C=C/C=C/C=C/C=C/[C@H](O[C@@H]2O[C@H](C)[C@@H](O)[C@H](N)[C@@H]2O)C[C@@H]2O[C@](O)(C[C@@H](O)C[C@@H](O)[C@H](O)CC[C@@H](O)C[C@@H](O)CC(=O)O[C@H]1C)C[C@H](O)[C@H]2C(=O)O [amphotericin B] (first compound 12.5 µM), for which the “biofilm OD600” value is, setting by setting: under setting [1], 0.307 ± 0.0094; under setting [2], 0.185 ± 0.005.

For the molecule `C[C@H](CS)C(=O)N1CCC[C@H]1C(=O)O` [Captopril] + OC(Cn1cncn1)(Cn1cncn1)c1ccc(F)cc1F [fluconazole] (first compound 12.5 µM), the “biofilm OD600” value runs as follows: under setting [1], 0.281 ± 0.0069; under setting [2], 0.167 ± 0.01.

In the case of `O=C(NCCCCN1CCOCC1)c1cc2ccccc2o1` + OC(Cn1cncn1)(Cn1cncn1)c1ccc(F)cc1F [fluconazole] (first compound 12.5 µM), the “biofilm OD600” value under setting [1] came out at 0.258 ± 0.0098 and the “biofilm OD600” value under setting [2] was determined as 0.158 ± 0.008.
